This passage reports growth results from PubChem BioAssay (NCI).

Molecules are shown by their SMILES. Compounds without any hit were thinned out: in the full panel of roughly 83,000, 20% have a hit.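 Growth was measured after 48 h exposure to one concentration of compound in 96-well plates. Values under 10 count as active.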 A number with no mark means an inactive call. Active and inactive are the calls of the source.

Common to all, as to assay: NCI-60 one-dose screen, 48 h (100 = growth as untreated, 0 = no growth, -100 = all killed)
One assay deals with SK-MEL-2 melanoma. As to conditions: 10 µM unless noted.
In a further assay the test system is EKVX NSCLC. Conditions: 10 µM unless noted.
In a further assay the test system is SN12C renal. Conditions: 10 µM unless noted.
A further assay relates to UO-31 renal. Conditions: 10 µM unless noted.
The test system of the next assay is TK-10 renal. Conditions: 10 µM unless noted.
A further assay concerns ACHN renal. As to conditions: 10 µM unless noted.
In a further assay the test system is CAKI-1 renal. As to conditions: 10 µM unless noted.
A further assay deals with CCRF-CEM leukemia. As to conditions: 10 µM unless noted.
Another assay has as its system MOLT-4 leukemia. As to conditions: 10 µM unless noted.
For the next assay, the system named is SR leukemia. As to conditions: 10 µM unless noted.
For a further assay, the system named is OVCAR-8 ovarian. Conditions: 10 µM unless noted.
Another assay concerns OVCAR-4 ovarian. Conditions: 10 µM unless noted.
Another assay relates to IGROV1 ovarian. Conditions: 10 µM unless noted.
Another assay has as its system OVCAR-3 ovarian. Conditions: 10 µM unless noted.
A further assay deals with HS 578T breast. As to conditions: 10 µM unless noted.
For the next assay, the system named is NCI/ADR-RES ovarian. Conditions: 10 µM unless noted.
Another assay deals with RPMI-8226 leukemia. As to conditions: 10 µM.
The next assay has as its system OVCAR-5 ovarian. Conditions: 10 µM unless noted.
The subject of another assay is SK-OV-3 ovarian. As to conditions: 10 µM.

As for `Cl.Fc1c[c-]c(-c2ccccn2)c(F)c1.[Pt].c1ccc([PH+](CC[PH+](c2ccccc2)c2ccccc2)c2ccccc2)cc1`, the growth was -76.8% (active) in the assay with SK-MEL-2 melanoma; -99.2% (active) with EKVX NSCLC; -75.8% (active) with SN12C renal; -92.4% (active) with UO-31 renal; -83.7% (active) with TK-10 renal; -97.9% (active) with ACHN renal. In addition, the growth in the assay with CAKI-1 renal was -83.5% (active); in the assay with CCRF-CEM leukemia, -43% (active); with MOLT-4 leukemia it was -26.8% (active); in the assay on SR leukemia, -6.03% (active); in the assay on OVCAR-8 ovarian it was -29.1% (active); in the assay on OVCAR-4 ovarian it was -87.8% (active). Moreover, the growth is -75.5% (active) in the assay on IGROV1 ovarian, -97.2% (active) in the assay with OVCAR-3 ovarian, -44.6% (active) in the assay on HS 578T breast and -35.4% (active) in the assay with NCI/ADR-RES ovarian.

With `Cc1cccc2c(=O)c3c(sc12)c(NCCNCCO)nc1ccccc13`, the growth with SK-MEL-2 melanoma is 79.3%; in the assay on EKVX NSCLC, 41.6%; with SN12C renal it was 33.4%; in the assay on UO-31 renal, 29.6%; with TK-10 renal, 34.9%; in the assay on ACHN renal it was -19.2% (active). For the same compound, the growth in the assay on CAKI-1 renal was 22.1%; in the assay with CCRF-CEM leukemia, 13.7%; in the assay on MOLT-4 leukemia it was -31.1% (active); in the assay with SR leukemia, -44.1% (active); with RPMI-8226 leukemia, -34.2% (active); with OVCAR-8 ovarian it was 34%. The growth was 64.9% with OVCAR-5 ovarian; 16.1% in the assay on IGROV1 ovarian; 45.1% with OVCAR-3 ovarian; 54.5% with HS 578T breast; 45.1% in the assay on NCI/ADR-RES ovarian.

`CCN(CC)c1ccc2c(c1)OS(=O)(=O)N=C2`: the growth is 113% in the assay on SK-MEL-2 melanoma; 88% in the assay on EKVX NSCLC; 100% with SN12C renal; 82.6% in the assay with UO-31 renal; 101% in the assay with TK-10 renal; 102% in the assay with ACHN renal. In addition, the growth in the assay with CAKI-1 renal was 94.7%; in the assay with CCRF-CEM leukemia, 106%; in the assay on MOLT-4 leukemia, 110%; with SR leukemia, 93.3%; with RPMI-8226 leukemia, 104%; in the assay on OVCAR-8 ovarian it was 107%. The growth in the assay on OVCAR-5 ovarian was 99.9%; with OVCAR-4 ovarian, 97.9%; in the assay on IGROV1 ovarian, 97.5%; with OVCAR-3 ovarian, 114%; in the assay on HS 578T breast, 110%; in the assay with NCI/ADR-RES ovarian it was 95.6%.

`O=C(N/N=C(\CS(=O)(=O)c1ccccc1)c1cc2cc(Br)ccc2oc1=O)c1ccccc1`: the growth is 105% with SK-MEL-2 melanoma; 94.2% with EKVX NSCLC; 96.1% with SN12C renal; 94.4% in the assay with UO-31 renal; 108% with TK-10 renal; 103% in the assay with ACHN renal. Also, the growth in the assay on CAKI-1 renal is 90.6%; in the assay on CCRF-CEM leukemia, 131%; in the assay with MOLT-4 leukemia it was 140%; in the assay on SR leukemia it was 122%; in the assay with RPMI-8226 leukemia, 121%; with OVCAR-8 ovarian it was 101%. The growth in the assay with IGROV1 ovarian is 110%; in the assay on OVCAR-3 ovarian, 108%; in the assay with HS 578T breast, 99.4%; with NCI/ADR-RES ovarian, 105%.

Turning to `CCOC(=O)c1cnn(CC(O)c2ccc(F)cc2)c1NC(=O)Nc1ccccc1F` (configuration not stated), the growth was 111% in the assay on SK-MEL-2 melanoma; 101% with EKVX NSCLC; 106% in the assay on SN12C renal; 71.5% in the assay on UO-31 renal; 103% with TK-10 renal; 98.3% in the assay on ACHN renal. The growth was 83.7% in the assay on CAKI-1 renal; 96.9% in the assay on CCRF-CEM leukemia; 91.8% with MOLT-4 leukemia; 105% in the assay on SR leukemia; 82.9% in the assay with RPMI-8226 leukemia; 104% in the assay with OVCAR-8 ovarian. Besides, the growth with OVCAR-5 ovarian was 101%; in the assay with OVCAR-4 ovarian it was 81.7%; with IGROV1 ovarian, 101%; in the assay on OVCAR-3 ovarian, 107%; in the assay on HS 578T breast it was 97.3%; in the assay with NCI/ADR-RES ovarian it was 101%.

Consider `Cc1nc(-c2ccccc2)cc2c(O)c(C(=O)N/N=C/Cc3ccccc3)[nH]c(=O)c12`, for which the growth was 102% in the assay on SK-MEL-2 melanoma; 103% in the assay on EKVX NSCLC; 104% with SN12C renal; 95.1% in the assay on UO-31 renal; 109% in the assay with TK-10 renal; 104% in the assay on ACHN renal. Also, the growth in the assay with CAKI-1 renal was 111%; with CCRF-CEM leukemia, 92.4%; in the assay with MOLT-4 leukemia, 90.5%; in the assay on SR leukemia it was 46.1%; in the assay with RPMI-8226 leukemia, 103%; with OVCAR-8 ovarian, 103%. In addition, the growth is 101% in the assay on OVCAR-5 ovarian; 110% with OVCAR-4 ovarian; 108% with SK-OV-3 ovarian; 113% with IGROV1 ovarian; 116% in the assay with OVCAR-3 ovarian; 112% with HS 578T breast. In the assay on NCI/ADR-RES ovarian, the growth is 109%.

Take `COc1ncnc2c1ncn2C/C(Br)=C(\Br)CCl`: the growth is 51.6% with SK-MEL-2 melanoma; 114% in the assay with EKVX NSCLC; 10.8% with SN12C renal; -56.8% (active) with UO-31 renal; 51.3% with TK-10 renal; 14.9% in the assay on ACHN renal. Moreover, the growth was 96.2% in the assay on CAKI-1 renal; -38.7% (active) with CCRF-CEM leukemia; 18.9% with MOLT-4 leukemia; 8.2% (active) with SR leukemia; -25.4% (active) in the assay on RPMI-8226 leukemia; 0.995% (active) in the assay with OVCAR-8 ovarian. Besides, the growth was 62.1% with OVCAR-5 ovarian; -47.1% (active) in the assay on OVCAR-4 ovarian; 148% with SK-OV-3 ovarian; 11.5% in the assay with IGROV1 ovarian; -94.2% (active) in the assay with OVCAR-3 ovarian; 23.5% in the assay with HS 578T breast. Besides, the growth in the assay on NCI/ADR-RES ovarian is -40.4% (active).

With `COc1ccc(/C=C2\SC(=O)N(CN3CCN(c4cc5c(cc4F)c(=O)c(C(=O)O)cn5C4CC4)CC3)C2=O)cc1`, the growth with SK-MEL-2 melanoma was 101%; with EKVX NSCLC, 97.4%; with SN12C renal it was 108%; with UO-31 renal, 80.2%; in the assay with TK-10 renal it was 104%; in the assay on ACHN renal, 111%. The growth was 94.1% with CAKI-1 renal; 111% with CCRF-CEM leukemia; 102% in the assay with SR leukemia; 99.9% in the assay with RPMI-8226 leukemia; 98.5% in the assay on OVCAR-8 ovarian; 108% in the assay on OVCAR-5 ovarian. For the same compound, the growth in the assay with OVCAR-4 ovarian was 104%; with IGROV1 ovarian, 113%; in the assay on OVCAR-3 ovarian, 110%; with HS 578T breast, 108%; in the assay with NCI/ADR-RES ovarian, 103%.

Take `NC(=O)c1cccc(-n2ccc3cc(NC(=O)Nc4ccc(Cl)c(Cl)c4)ccc32)n1`: the growth is 88.3% in the assay on SK-MEL-2 melanoma; 68.3% in the assay with EKVX NSCLC; 86.8% in the assay with SN12C renal; 95.5% with UO-31 renal; 80.7% in the assay on TK-10 renal; 74.5% with ACHN renal. The growth was 57.6% in the assay with CAKI-1 renal; 59.2% in the assay on CCRF-CEM leukemia; 50.7% with MOLT-4 leukemia; 45.5% in the assay with SR leukemia; 80.9% in the assay on OVCAR-8 ovarian; 106% in the assay on OVCAR-5 ovarian. The growth in the assay on OVCAR-4 ovarian is 68.2%; with IGROV1 ovarian, 87.9%; in the assay with OVCAR-3 ovarian, 82.9%; with HS 578T breast, 58.5%; in the assay on NCI/ADR-RES ovarian, 91.8%.
